The target in test [1] is Estrogen receptor (Homo sapiens) (UniProt P03372). In words: qHTS assay to identify small molecule antagonists of the estrogen receptor alpha (ER-alpha) signaling pathway using the BG1 cell line in the presence of 0.1 nM 17-beta-estradiol (AID 1259244). Further: nearly all actives have a fitted effect of over 50% in size. Put shortly: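 Quantitative high-throughput screen in VM7Luc4E2 cells: compound plus 0.1 nM E2 (final), 22 h, 37C, 5% CO2; ONE-Glo added, 30 min room temperature, luminescence measured.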
Estrogen receptor (Homo sapiens), sequence (P03372 whole entry, looked up): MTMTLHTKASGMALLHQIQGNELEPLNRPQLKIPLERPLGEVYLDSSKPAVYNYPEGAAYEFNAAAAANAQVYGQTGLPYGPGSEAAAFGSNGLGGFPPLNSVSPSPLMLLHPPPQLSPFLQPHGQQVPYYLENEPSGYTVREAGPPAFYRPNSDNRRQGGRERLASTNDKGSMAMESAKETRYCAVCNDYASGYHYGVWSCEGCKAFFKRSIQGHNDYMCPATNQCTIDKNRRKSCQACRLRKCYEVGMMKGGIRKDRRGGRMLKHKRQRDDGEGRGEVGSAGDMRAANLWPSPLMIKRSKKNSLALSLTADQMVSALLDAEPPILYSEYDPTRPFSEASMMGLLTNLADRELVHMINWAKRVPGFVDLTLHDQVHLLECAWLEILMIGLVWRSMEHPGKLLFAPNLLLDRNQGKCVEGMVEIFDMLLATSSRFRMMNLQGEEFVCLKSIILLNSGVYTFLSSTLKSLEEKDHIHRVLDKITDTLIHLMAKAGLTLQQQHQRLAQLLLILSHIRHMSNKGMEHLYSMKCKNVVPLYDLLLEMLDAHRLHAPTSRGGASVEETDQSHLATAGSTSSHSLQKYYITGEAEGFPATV
Background: In qHTS, concentration-response curves come from the screen itself.

Test [2] is described as follows: qHTS assay to identify small molecule HDAC inhibitors (AID 1259364). Further: top concentration of the series differs between compounds; nearly all actives have a fitted effect of over 45% in size. The method in brief: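 Endogenous HDAC class I/II activity was measured in wild-type HCT-116 cells by HDAC-Glo luminescence after 2 h compound treatment.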
Test [3] in a line: qHTS assay to identify small molecule HDAC inhibitors - cell viability counter screen (AID 1259365). Further: series mostly up to about 92 µM; nearly all actives have a fitted effect of over 50% in size. Put shortly: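 Following a 2hr exposure of overnight-plated wild-type HCT-116 cells to DMSO-delivered compounds, CellTiter-Glo was added and luminescence recorded after 30min at room temperature.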
Test [4] can be described thus: qHTS assay to identify small molecule agonists of the sonic hedgehog signaling (Shh) pathway - cell viability counter screen (AID 1259366). Further: nearly all actives have a fitted effect of over 50% in size. Further: potency means the concentration at half of the fitted maximal effect. The method in brief: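 After a 4hr attachment at 37C, NIH/3T3 cells bearing an integrated Gli1-driven luciferase reporter were dosed with compounds. Treatment lasted 24hr, with the final hour including CellTiter-Fluor for a fluorescence viability measurement.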

Test [5] in a line: qHTS assay to identify small molecule antagonists of the sonic hedgehog signaling (Shh) pathway - cell viability counter screen (AID 1259367). Further: nearly all actives have a fitted effect of over 55% in size. Further: potency means the concentration at half of the fitted maximal effect. The method in brief: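 Seed 3T3 Gli1-Luc cells at 2,000 per well; incubate 4 hr; add compound in DMSO, then conditioned medium; incubate at 37C with 5% CO2; add CellTiter-Fluor after 23 hr; read fluorescence 1 hr later.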
Test [6] can be described thus: qHTS assay to identify small molecule agonists of the sonic hedgehog signaling (Shh) pathway (AID 1259368; calls by dose curve;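 further: NIH/3T3-derived 3T3Gli1-Luc cells carrying a stable Gli1-driven firefly luciferase reporter; series mostly up to about 92 µM; nearly all actives have a fitted effect of over 15% in size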). Put shortly: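 Luminescent signal was taken as a measure of Gli1-controlled luciferase expression in stably transfected NIH/3T3-derived cells that had been treated for 24 hr with compounds delivered in DMSO.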
A short description of test [7]: qHTS assay to identify small molecule agonists of the androgen receptor (AR) signaling pathway in the presence of an antagonist - cell viability counter screen (AID 1259379).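 Further: MDA-kb2 human breast cancer cells carrying an MMTV luciferase reporter; series mostly up to about 92 µM; nearly all actives have a fitted effect of over 25% in size.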 The method in brief: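 In MDA-kb2 cells (human breast carcinoma, MMTV-luciferase), compounds at 15 concentrations plus 3.0uM nilutamide; 16 hr, 37C, 0% CO2; CellTiter-Fluor fluorescence read for viability.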

A short description of test [8]: qHTS assay to identify small molecule agonists of the estrogen receptor beta (ER-beta) signaling pathway - cell viability counter screen (AID 1259380). Further: nearly all actives have a fitted effect of over 30% in size. Further: potency means the concentration at half of the fitted maximal effect. The method in brief: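 Viability of ER-beta-UAS-bla HEK293T cells was determined by CellTiter-Glo luminescence following 16 hr treatment with test compounds at 37C.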
Test [9] is described as follows: qHTS assay to identify small molecule antagonists of the estrogen receptor beta (ER-beta) signaling pathway - cell viability counter screen (AID 1259382). Further: series mostly up to about 92 µM; nearly all actives have a fitted effect of over 55% in size. Put shortly:
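Tox21 10K library tested in qHTS format on ER-beta-bla HEK293T cells stimulated with 1nM E2; 16 hr treatment at 37C. Same-well CellTiter-Glo luminescence served as the cell viability measure.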

Test [10] addresses Estrogen receptor (Homo sapiens) (UniProt P03372). In words: qHTS assay to identify small molecule agonists of the estrogen receptor alpha (ER-alpha) signaling pathway in the presence of an antagonist (AID 1259383; calls by dose curve; further: top concentration of the series differs between compounds; nearly all actives have a fitted effect of over 15% in size). The method in brief: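 In VM7Luc4E2 cells, 4,000 per well, compounds at 15 concentrations were co-incubated 22hr at 37C with 10.0nM final ICI-182,780. Luminescence from the stably transfected 4×ERE-luciferase reporter was recorded 30min after ONE-Glo addition.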

A short description of test [11]: qHTS assay to identify small molecule agonists or antagonists of the thyroid stimulating hormone receptor (TSHR) signaling pathway - wild type cell line counter screen (AID 1259384; calls by dose curve). Put shortly:
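Wild-type Hek293 cells, 800/well, 18 h at 37C, then compound with Ro20-1724 for 30 min RT. cAMP by HTRF (cAMP-d2/anti-cAMP cryptate), 1 h RT, fluorescence read. 15 concentrations, triplicates.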

For test [12], the target named is Thyrotropin receptor (Homo sapiens) (UniProt P16473). In words: qHTS assay to identify small molecule antagonists of the thyroid stimulating hormone receptor (TSHR) signaling pathway (AID 1259385; calls by dose curve; further: nearly all actives have a fitted effect of over 20% in size). The method in brief: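 TSHR-HEK293 cells (800/well) plated 18 h, then compounds with Ro20-1724 and TSH at 1.5 ng/mL final, 30 min at room temperature. cAMP quantified by HTRF (cAMP-d2/anti-cAMP-cryptate, 1 h); 15 concentrations in triplicate.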
Thyrotropin receptor (Homo sapiens), sequence (P16473 whole entry, looked up): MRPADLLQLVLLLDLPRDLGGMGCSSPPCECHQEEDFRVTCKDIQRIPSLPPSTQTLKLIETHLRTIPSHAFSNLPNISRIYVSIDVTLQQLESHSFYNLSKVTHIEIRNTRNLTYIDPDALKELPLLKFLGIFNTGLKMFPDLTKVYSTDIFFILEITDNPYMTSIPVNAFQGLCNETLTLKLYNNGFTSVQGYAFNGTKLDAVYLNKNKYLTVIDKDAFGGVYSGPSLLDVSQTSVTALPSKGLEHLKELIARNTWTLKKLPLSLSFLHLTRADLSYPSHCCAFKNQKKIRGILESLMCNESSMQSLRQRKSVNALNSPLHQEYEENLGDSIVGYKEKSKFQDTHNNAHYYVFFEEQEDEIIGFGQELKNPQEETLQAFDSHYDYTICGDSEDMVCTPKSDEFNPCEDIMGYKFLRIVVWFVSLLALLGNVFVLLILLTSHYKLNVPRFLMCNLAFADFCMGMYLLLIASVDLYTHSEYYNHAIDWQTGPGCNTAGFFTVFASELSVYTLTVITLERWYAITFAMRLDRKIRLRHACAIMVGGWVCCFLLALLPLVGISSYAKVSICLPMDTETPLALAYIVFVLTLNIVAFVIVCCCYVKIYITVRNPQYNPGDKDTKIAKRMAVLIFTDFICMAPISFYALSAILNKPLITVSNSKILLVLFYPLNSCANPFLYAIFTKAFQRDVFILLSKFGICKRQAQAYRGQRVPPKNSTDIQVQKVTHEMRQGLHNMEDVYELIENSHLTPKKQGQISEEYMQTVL

The nature of test [13]: qHTS assay to identify small molecule agonists of the estrogen receptor alpha (ER-alpha) signaling pathway in the presence of an antagonist - cell viability counter screen (AID 1259386).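 Further: series mostly up to about 92 µM; cells exposed to compounds for 22 h at 37 °C before the viability read; nearly all actives have a fitted effect of over 30% in size.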 The method in brief: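 Fluorescent CellTiter-Fluor viability signal from VM7Luc4E2 cells, with the reagent added during the final hour of a 22hr compound exposure at 37C in the presence of 10.0nM ICI-182,780.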

For test [14], the target named is Progesterone receptor (Homo sapiens) (UniProt P06401). In words: qHTS assay to identify small molecule agonists of the progesterone receptor (PR) signaling pathway (AID 1346784; calls by dose curve; further: nearly all actives have a fitted effect of over 30% in size). The method in brief: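 Using charcoal-stripped serum (2%) to limit endogenous steroids, PR-UAS-bla HEK 293T cells received compounds for 16 hr at 37C after 6 hr plating; beta-lactamase FRET fluorescence was recorded following 2 hr substrate loading at room temperature.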
Progesterone receptor (Homo sapiens), sequence (P06401 whole entry, looked up): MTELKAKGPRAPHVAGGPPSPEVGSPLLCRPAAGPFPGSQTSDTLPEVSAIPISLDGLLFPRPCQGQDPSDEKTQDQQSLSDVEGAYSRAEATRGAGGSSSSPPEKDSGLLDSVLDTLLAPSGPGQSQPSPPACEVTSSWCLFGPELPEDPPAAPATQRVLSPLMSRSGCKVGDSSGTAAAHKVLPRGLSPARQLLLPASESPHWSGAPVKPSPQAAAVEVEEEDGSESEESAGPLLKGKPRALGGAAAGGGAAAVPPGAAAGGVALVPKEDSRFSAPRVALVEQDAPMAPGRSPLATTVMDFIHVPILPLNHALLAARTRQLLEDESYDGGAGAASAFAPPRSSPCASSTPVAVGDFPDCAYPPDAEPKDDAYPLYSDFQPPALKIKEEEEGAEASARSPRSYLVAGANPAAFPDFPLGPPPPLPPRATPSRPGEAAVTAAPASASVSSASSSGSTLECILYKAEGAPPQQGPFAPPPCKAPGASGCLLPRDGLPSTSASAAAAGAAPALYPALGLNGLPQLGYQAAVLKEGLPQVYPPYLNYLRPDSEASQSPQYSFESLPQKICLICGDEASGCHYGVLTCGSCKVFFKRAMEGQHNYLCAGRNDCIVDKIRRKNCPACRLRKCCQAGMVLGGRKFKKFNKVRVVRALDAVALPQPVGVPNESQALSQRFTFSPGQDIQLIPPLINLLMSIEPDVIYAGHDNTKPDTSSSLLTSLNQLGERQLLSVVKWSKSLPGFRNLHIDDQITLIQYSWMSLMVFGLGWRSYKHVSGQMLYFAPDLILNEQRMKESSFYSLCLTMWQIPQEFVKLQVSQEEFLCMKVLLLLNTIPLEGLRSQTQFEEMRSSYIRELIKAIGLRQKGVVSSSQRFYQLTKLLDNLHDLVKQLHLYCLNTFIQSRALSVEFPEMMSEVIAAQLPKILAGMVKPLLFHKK

For test [15] the target is unchanged. In words: qHTS assay to identify small molecule antagonists of the progesterone receptor (PR) signaling pathway (AID 1346795; active means well fitted inhibition curve with a large enough effect in the signal ratio in the repeat runs, not every such curve was filed as active; the % refers to the signal ratio; further: potency means the concentration at half of the fitted maximal effect). Put shortly: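 Inhibition of R5020-induced (1 nM final) beta-lactamase reporter signal in PR-UAS-bla HEK293T cells was scored by FRET fluorescence after overnight (16 hr) compound treatment.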
Test [16] in a line: qHTS assay to identify small molecule antagonists of the sonic hedgehog signaling (Shh) pathway (AID 1259369; calls by dose curve; further: nearly all actives have a fitted effect of over 45% in size). The method in brief: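 Screening used 3T3Gli1-Luc cells at 2,000 per well, compounds delivered in DMSO, and conditioned medium as agonist stimulus; plates incubated 24hr at 37 C and 5% CO2 before a 30min luciferase step.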
The target in test [17] is Estrogen receptor beta (Homo sapiens) (UniProt Q92731). The test is described as follows: qHTS assay to identify small molecule agonists of the estrogen receptor beta (ER-beta) signaling pathway (AID 1259377; active means well fitted activation curve with a large enough effect in the signal ratio in the repeat runs, not every such curve was filed as active; the % refers to the signal ratio). The method in brief:
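In HEK293T cells bearing a UAS-beta-lactamase reporter under ER-beta control, DMSO-delivered compounds were incubated for 16 hr at 37C. Activity was detected as fluorescence 2 hours after LiveBLAzer B/G FRET substrate addition.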

The target is the same in test [18]. The test is described as follows: qHTS assay to identify small molecule antagonists of the estrogen receptor beta (ER-beta) signaling pathway (AID 1259378; active means well fitted inhibition curve with a large enough effect in the signal ratio in the repeat runs, not every such curve was filed as active; the % refers to the signal ratio). The method in brief:
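ER-beta-UAS-bla HEK293T cells in 2% charcoal-stripped FBS medium treated with compound plus 1nM final 17-beta-estradiol for 16 hr at 37C. Beta-lactamase reporter read by FRET substrate fluorescence after 2 hours at room temperature.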

Test [19] addresses Androgen receptor (Homo sapiens) (UniProt P10275). The test is described as follows: qHTS assay to identify small molecule agonists of the androgen receptor (AR) signaling pathway in the presence of an antagonist (AID 1259381; calls by dose curve; further: nearly all actives have a fitted effect of over 15% in size). Put shortly: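 Here, 15-concentration compound series were pin-transferred onto MDA-kb2 MMTV-luciferase cells already dosed with nilutamide (3.0uM final). After 16hr at 37C, ONE-Glo was added and luminescence read 30min later at room temperature.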

Results filed as inconclusive are left out. More than one record can exist for a structure, and the calls need not agree. The source made the active and inactive calls. Unless noted, the call rests on the fitted dose curve; in most records, active means well fitted curve in the direction sought with a large enough effect in the repeat runs; inconclusive means weak or mixed curves; inactive means no such curve, though single readings can be large; an effect the other way counts as inactive or inconclusive.

Estrogen receptor beta (Homo sapiens), sequence (Q92731 whole entry, looked up): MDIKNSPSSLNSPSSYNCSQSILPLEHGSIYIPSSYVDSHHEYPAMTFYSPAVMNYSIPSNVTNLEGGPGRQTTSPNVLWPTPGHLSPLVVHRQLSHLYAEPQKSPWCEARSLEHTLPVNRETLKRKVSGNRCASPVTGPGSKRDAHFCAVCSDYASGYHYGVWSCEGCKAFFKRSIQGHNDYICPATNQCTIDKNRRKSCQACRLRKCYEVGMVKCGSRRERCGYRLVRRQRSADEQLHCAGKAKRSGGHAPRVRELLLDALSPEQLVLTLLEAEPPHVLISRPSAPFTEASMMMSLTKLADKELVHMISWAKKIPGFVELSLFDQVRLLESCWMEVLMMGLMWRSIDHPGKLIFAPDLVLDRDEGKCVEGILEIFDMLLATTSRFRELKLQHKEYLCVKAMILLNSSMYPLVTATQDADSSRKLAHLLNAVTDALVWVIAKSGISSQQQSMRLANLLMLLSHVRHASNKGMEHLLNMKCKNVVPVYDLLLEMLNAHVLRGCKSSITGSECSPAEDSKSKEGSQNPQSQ
Androgen receptor (Homo sapiens), sequence (P10275 whole entry, looked up): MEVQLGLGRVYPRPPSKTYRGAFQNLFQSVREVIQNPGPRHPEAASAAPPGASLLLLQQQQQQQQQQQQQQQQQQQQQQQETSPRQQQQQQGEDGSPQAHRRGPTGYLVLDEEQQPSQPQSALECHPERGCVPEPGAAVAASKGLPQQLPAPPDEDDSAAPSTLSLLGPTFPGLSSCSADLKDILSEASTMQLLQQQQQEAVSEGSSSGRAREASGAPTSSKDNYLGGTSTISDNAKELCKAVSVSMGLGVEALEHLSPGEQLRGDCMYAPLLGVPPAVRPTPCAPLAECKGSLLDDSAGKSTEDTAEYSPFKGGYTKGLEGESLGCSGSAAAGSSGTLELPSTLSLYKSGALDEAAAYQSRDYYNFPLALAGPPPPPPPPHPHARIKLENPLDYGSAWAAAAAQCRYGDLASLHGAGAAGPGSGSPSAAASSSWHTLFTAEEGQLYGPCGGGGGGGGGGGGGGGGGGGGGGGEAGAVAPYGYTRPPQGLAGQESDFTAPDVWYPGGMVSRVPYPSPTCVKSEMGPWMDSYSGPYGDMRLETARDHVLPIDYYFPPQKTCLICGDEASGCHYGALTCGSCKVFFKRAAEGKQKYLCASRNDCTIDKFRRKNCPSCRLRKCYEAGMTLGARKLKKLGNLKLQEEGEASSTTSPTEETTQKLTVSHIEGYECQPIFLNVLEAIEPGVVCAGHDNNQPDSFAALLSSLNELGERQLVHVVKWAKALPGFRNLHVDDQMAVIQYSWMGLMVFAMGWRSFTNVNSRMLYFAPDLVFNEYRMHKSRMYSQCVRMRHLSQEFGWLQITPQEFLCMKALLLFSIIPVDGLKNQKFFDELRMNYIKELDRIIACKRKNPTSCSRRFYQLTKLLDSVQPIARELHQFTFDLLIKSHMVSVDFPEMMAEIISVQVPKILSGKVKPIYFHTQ

Turning to `CC(=O)C=C(C)C`, the Potency result in test [1], in [2], in test [4], in [5], in test [8] and in [9] was “inactive” in each case. Moreover, the Potency result in test [10], in test [12] and in test [15] was “inactive” in each case. Further, the result in test [3], in test [6], in test [7], in test [11], in test [13] and in test [14] was inactive.

For `Cc1cccc([N+](=O)[O-])c1`, the Potency entry in test [1], in test [2], in [4], in test [5], in [16] and in [8] was “inactive” each time. Also, the Potency result in [9], in [10], in test [12] and in test [15] was “inactive” throughout. Also, the call in test [3], in test [6], in test [7], in test [11], in [13] and in test [14] was inactive.

In the case of `C=CC(N)=O`, the Potency result in test [1], in [2], in test [4], in test [5], in test [8] and in [9] was “inactive” in each case. The Potency result in test [10] and in [12] was “inactive” in each case. Moreover, the call in test [3], in test [6], in [7], in [11] and in test [13] was inactive.

As to `CC(C)NC(=O)N1CC(=O)N(c2cc(Cl)cc(Cl)c2)C1=O`, the Potency result in test [1], in test [2], in test [9], in [10] and in test [12] was “inactive” each time. Moreover, the call in [3], in test [6], in test [7], in test [11], in test [13] and in test [14] was inactive. Further, the Potency in [4] is 48.6 µM (active) and inactive; in test [5], 54.5 µM (active) and inactive.

Turning to `CCOP(OCC)OCC`, the Potency entry in test [1], in test [2], in test [4], in test [5], in test [16] and in test [8] was “inactive” in each case. The Potency result in test [9], in test [10] and in test [15] was “inactive” in each case. For the same molecule, the result in test [3], in test [6], in [7], in test [13] and in test [14] was inactive.

As to `Nc1ccc(Br)cc1`, the Potency result in [1], in test [2], in [4], in [5], in [17] and in test [8] was “inactive” in each case. Besides, the Potency result in [9], in test [10] and in test [12] was “inactive” each time. The molecule was called inactive in test [3], in test [6], in test [7], in [11], in test [13] and in test [14]. The Potency in test [15] is 61 µM (active).

As for `Cn1cc(-c2ccccc2)c(=O)c(-c2cccc(C(F)(F)F)c2)c1`, the Potency entry in test [1], in test [2], in test [9], in test [10], in test [12] and in [15] was “inactive” throughout. In addition, the molecule was classed as inactive in test [3], in test [6], in test [7], in test [11] and in test [14]. The Potency in test [8] was 59.6 µM (active).

On to `O=C(O)c1ccccn1`, for which the Potency result in [1], in [2], in test [4], in [5], in test [16] and in [17] was “inactive” throughout. The Potency entry in test [8], in test [9], in test [10] and in [15] was “inactive” throughout. For the same molecule, the molecule was called inactive in test [3], in test [6], in test [18], in [7], in test [13] and in test [14].

In the case of `[N-]=[N+]=[N-]`, the Potency result in [1], in test [2], in [4], in test [5], in test [8] and in test [9] was “inactive” throughout. The Potency entry in test [10], in test [12] and in test [15] was “inactive” each time. Moreover, the outcome in test [3], in test [6], in test [7], in test [19], in [11] and in test [13] was inactive. Besides, in test [14], the outcome was inactive.

In the case of `CC(C#N)CCC#N` (stereo not drawn), the Potency result in test [1], in test [2], in [4], in [5], in [17] and in test [8] was “inactive” in each case. Moreover, the Potency entry in test [9], in test [10], in [12] and in [15] was “inactive” in each case. Moreover, the result in test [3], in test [6], in test [18], in [7], in test [11] and in test [13] was inactive. Besides, in test [14], the molecule was called inactive.

The record behind these values is PubChem BioAssay (Tox21).
